Shiga toxin inh = Shiga toxin inhibition; Vero cells, Shiga toxin protein synthesis inhibition reporter; inhibition, % at 38.7 µM; hit rate 9.2% among 290,000; AID 2315; in the data active = inhibition mostly above about 28%, no sharp cut-off; inactive = mostly below about 43%
CHX counter = counter-screen hit for Shiga toxin inhibitors, cycloheximide; hit rate 12% among 300,000; max response, %; AID 2314; cell reporter, cycloheximide protein synthesis inhibition counterscreen; in the data active = max response mostly above about 13%, no sharp cut-off; inactive = mostly below about 14%; note: read at 38.3 µM for the half of the compounds with a filed dose
Pf growth 96h = inhibits malaria parasite growth, 96 h; P. falciparum luciferase reporter growth, 96 h; Potency, µM (highest dose often 28.7 µM), most hits filed as inhibitors; hit rate 6.9% among 320,000; AID 504834
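Two parasite generations (96 h, 37 C, 5% CO2) of compound exposure in infected erythrocytes (0.05% parasitemia, 2% hematocrit). Luciferase-reporter P. falciparum; decreased luminescence indicates inhibited growth, aimed at apicoplast-acting delayed death.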
HCMV inh = blocks human cytomegalovirus replication | HFF cells, HCMV-luciferase reporter, 72 h; stronger effect = lower value | activity change, negative = inhibition, % at 57.5 µM | hit rate 4.5% among 410,000 | AID 1259415; in the data active = activity change below about -60%; inconclusive = no clear call, values can overlap the other calls; inactive = above about -39%
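After 16 h attachment at 37C, HFF cells received test compound and HCMV-luciferase (1 PFU/cell); reporter luminescence read 72 h later, data normalized against buffer-only and known inhibitor Salinomycin.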
Pf growth 48h = P. falciparum growth inhibition at 48 hours (one generation). P. falciparum luciferase growth in erythrocytes, 48 h. Potency, µM (series often up to 28.7 µM), actives largely listed as inhibitors. hit rate 5.9% among 310,000. AID 504832
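Erythrocytes infected with P. falciparum carrying an integrated firefly luciferase reporter (2% hematocrit, 0.1% parasitemia final) were exposed to compounds in RPMI 1640 with 0.5% Albumax at 37 C, 5% CO2. Growth inhibition was scored as reduced luminescence.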
Numbers stand for hits; – = inactive; ? = inconclusive; · = no result shown; [ ] = remark or other dose. Shown are actives, neighbours in structure and some others; about 20% of the full set was active somewhere. Unless noted, calls come from the whole dose curve; as a rule, active = well fitted inhibition curve with a large enough effect; inconclusive = small, poorly fitted or top-dose-only effect, or another doubt; inactive = no such curve, though single readings can be large or run the other way.

SMILES	Shiga toxin inh	CHX counter	Pf growth 96h	HCMV inh	Pf growth 48h
O=C(NCCCCc1ccccc1)c1ccccc1	–	15	?	–	–
O=S(=O)(NCc1csc(-c2cccnc2)n1)c1ccc2c(c1)OCCO2	–	–	2.94µM	–	–
COc1cc2c(cc1NC(=O)COC(=O)c1ccc(C(C)(C)C)cc1)oc1ccccc12	–	–	–	–	–
COC(=O)c1ccc(/C=N/Nc2nc(-c3ccc(Cl)cc3Cl)cs2)cc1	–	–	–	·	–
COc1cccc(-c2noc(COc3ccc(C(C)(C)C)cc3)n2)c1	·	·	·	–	·
CCCCCCCCN=C(N)c1ccc(C(=O)OCC2CCCCC2)cc1	–	–	·	·	·
COc1cccc(CNc2ccc(F)c(Cl)c2)c1O	–	–	–	–	?
Cc1cccc(NC(=O)c2cccc(S(=O)(=O)N3CCCCC3)c2)c1	–	–	–	–	?
CCOC1=CC(=O)N(CCC(=O)NCc2ccc(C)cc2)C1	·	·	·	–	·
C=C[C@@H]1c2c(F)cccc2N(S(=O)(=O)c2ccc(C)cc2)[C@H](c2ccc(OC(C)=O)cc2)C1(C#N)C#N	·	·	2.6µM	–	1.7µM
COc1ccccc1CCNC(=O)C(=O)c1cn(CC(=O)N2CCOCC2)c2ccccc12	80	61	?	–	–
COc1cc(NC(=O)c2cccc3c2C(=O)N(C2CCCCC2)C3)cc(OC)c1OC	–	–	?	-91	12µM
CC(CC(=O)N1CCN(c2cccc(Cl)c2)CC1)S(=O)(=O)c1ccc2c(c1)NC(=O)CO2 (centres undefined)	–	–	?	-95.0	?
O=C1C=C(c2cc(F)ccc2F)C[C@@H](c2ccc(F)cc2)C1	·	·	?	?	2.33µM
COC(=O)c1c[nH]n2c(=O)cc(C)nc12	–	–	–	–	?
O=C(Nc1ccccc1)c1ccc(OC(=O)c2cc3ccccc3o2)cc1	–	–	–	–	·
O=C1CCC([N+](=O)[O-])C(c2ccc3c(c2)OCO3)N1 (centres undefined)	–	–	10.4µM	–	–
CC1(C(=O)NCc2ccccc2)Cc2c(-c3ccc4c(c3)OCO4)ccnc2O1 (centres undefined)	·	·	·	-80.5	·
Cc1ccc(-n2nnnc2SCc2nnc(-c3ccccc3Br)o2)c(C)c1	–	–	·	-64	?
COc1cc(OC)cc(-c2cc3nc(C)c(CCC(=O)O)c(C)n3n2)c1	–	–	9.3µM	-79	·
CC12C=CC(=O)C=C1CCC1C3CCC(O)(C(=O)CO)C3(C)CC(O)C12F (centres undefined)	·	·	·	–	·
CCC(=O)Nc1ccc(OCc2nc3ccccc3s2)cc1	117.5	43.8	–	–	–
CCCCNC(=O)Nc1nc2ccccc2s1	71	–	–	–	–
O=C(c1cnc(-c2ccc(Cl)cc2)s1)c1ccc(Cl)cc1Cl	–	–	–	·	–
O=C(Nc1ccc(F)cc1F)c1cccc2c1C(=O)N(C1CCCCC1)C2	·	·	·	–	·
SMILES	Shiga toxin inh	CHX counter	Pf growth 96h	HCMV inh	Pf growth 48h
C/C(=N\NC(=O)c1csc(C)c1C)c1ccc(Cl)s1	72	33	·	–	–
CCc1ccc(NCc2cc3ccc(OC)cc3n(CC(=O)Nc3ccccc3OC)c2=O)cc1	·	·	·	–	·
CC(=O)Nc1cccc(NC(=O)c2ccc(Br)cc2)c1	–	27.5	?	–	–
Cc1ccc(NC(=S)N2CCc3[nH]c4ccccc4c3C2)cc1	–	–	–	–	–
CC(C)(C)CC(=O)O/N=C(\N)c1ccccn1	–	40.1	13.1µM	–	–
CC(=O)N1CC23C=CC(CC2CC12CCCCCC2)O3 (centres undefined)	–	–	?	–	–
COc1cc(/C=C(\C#N)c2ccccn2)cc(OC)c1O	–	–	–	–	–
O=C(COc1ccc(C(=S)N2CCOCC2)cc1)N1CCOCC1	–	–	–	–	–
CCCCc1ccc(NC(=O)Cn2cnc3c2c(=O)n(C)c(=O)n3C)cc1	·	·	·	–	·
CC(C)CN1C=C2C(=O)C(C)(OC(=O)C3CCCC3)C(=O)C=C2C=C1c1ccsc1 (centres undefined)	–	–	10.4µM	–	?
Cc1nnc(NC(=O)CSc2nnc(CC(=O)Nc3ccccc3C)n2C)s1	–	–	–	–	–
